# Compound activity as filed in PubChem.
# KB-3-1 cytotox: KB-3-1 parental cell cytotoxicity; KB-3-1 viability, CellTiter-Glo ATP luminescence, 72 h; Potency, µM (titrated, usually from 46.1 µM), most hits filed as cytotoxic; actives 1.4% (n = 400,000); AID 1347075; further: on the % scale 0 is the no-effect control and ±100 the full control effect; nearly all actives have a fitted effect of over 60% in size
#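 Luminescent ATP read-out (CellTiter-Glo) measures survival of drug-naive KB-3-1 cells after 72 h compound exposure at 37 °C. Titration series was screened from lowest to highest concentration, with DMSO vehicle plates as background controls.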
# SW480 rerep: DNA re-replication induction in SW480 cells. SW480 DNA re-replication, Hoechst DNA content imaging, 48 h. AID 624297. Potency, µM (doses to about 46.1 µM), for inactives: at the top dose re-replication activation, most hits filed as activators. actives 1.8% (n = 340,000); further: % of control where 0% means no effect; nearly all actives have a fitted effect of over 55% in size
#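 Cells (250 per well) received 23 nL compound or DMSO by pin tool and were kept 48 hr at 37 C, 5% CO2. Nuclei were then stained with Hoechst for 40 min and scanned for DNA content.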
# ELG1 DNA repair: ELG1-dependent DNA repair inhibition | AID 504467 | HEK293T ELG1-luciferase reporter, luminescence, 16 h; DNA damage induced by 5-fluorouridine | Potency, µM (titrated, usually from 46.1 µM), inactives show at the highest dose activity change, negative = inhibition, usual class: inhibitors | actives 2.3% (n = 330,000); further: on the % scale 0 is the no-effect control and ±100 the full control effect; nearly all actives have a fitted effect of over 55% in size
#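 5-Fluorouridine DNA damage + compound/DMSO, 2,000 cells/well, 16 h, 37 °C/5% CO2. ONE-Glo, 30 min RT, luminescence. Readout = decrease in reporter signal.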
# MCF10A rerep: inducers of DNA re-replication in MCF 10A breast cells | MCF 10A DNA re-replication, Hoechst nuclear intensity, 48 h | actives 2.9% (n = 350,000) | Potency, µM (highest dose often 46.1 µM), inactives show top-dose activity, positive = re-replication, actives largely listed as activators; further: % of control where 0% means no effect; nearly all actives have a fitted effect of over 50% in size
# KB-V1 cytotox: KB-V1 MDR subline cytotoxicity. actives 3.4% (n = 400,000). KB-V1 MDR cells viability, CellTiter-Glo, 72 h. AID 1347076. Potency, µM (highest dose often 46.1 µM), hits mostly cytotoxic; further: on the % scale 0 is the no-effect control and ±100 the full control effect; nearly all actives have a fitted effect of over 60% in size
#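 Compound-treated KB-V1 multidrug-resistant cells, 72 h, 37 degrees C; viability by CellTiter-Glo. Fitted qHTS curves give the values.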
# Active calls of the source: *; i = inactive; ? = inconclusive; · = no result given; ! = not active in a repeat. An excerpt weighted towards active compounds, which were near 8.1% of everything screened. The call rests on the fitted dose curve; in most records, active means well fitted curve in the direction sought with a large enough effect; inconclusive means small, poorly fitted or top-dose-only effect, or another doubt; inactive means no such curve, though single readings can be large; an effect the other way counts as inactive or inconclusive. Potency means the concentration at half of the fitted maximal effect.
SMILES,KB-3-1 cytotox,SW480 rerep,ELG1 DNA repair,MCF10A rerep,KB-V1 cytotox
COc1ccc2[nH]c3c(c2c1)CCN1C(=O)C(CC(=O)NCc2ccco2)C[C@H](C(=O)N2CCCCC2)[C@@]31C (some centres not stated),i,18µM*,-8%,4%,?
CCCCCn1cnc2sc(CC)cc2c1=O,i,0%,?,3%,15µM*
CCOC(=O)C(CCSC)Nc1nc(Cl)nc(Nc2ccc(Cl)cc2)n1 (configuration not stated),i,2%,·,-9%,i
Cc1ccc(Nc2ncnc3ccccc23)cc1,i,8%,?,-18%,?
CC(=O)c1c(C)[nH]c(C(=O)CN(C)CC(=O)Nc2ccccc2Cl)c1C,i,-4%,18µM*,?,i
COc1cc(/C=N/NC(=O)c2cc(-c3ccccc3)sc2N)cc(OC)c1OC,i,-12%,23µM*,-1%,?
Cc1[nH][nH]c(=O)c1C(c1c(C)[nH][nH]c1=O)c1cn(Cc2ccc(F)cc2)c2ccccc12,?,9.2µM*,-15%,?,?
Cc1ccc(OCCSCc2nnc(NC(=O)Nc3cccc(Cl)c3)s2)cc1,5.8µM*,-2%,?,?,?
COc1cc2c(cc1OC)C(C)N(C(=O)/C=C/c1cc(OC)c(OC)c(OC)c1)CC2 (configuration not stated),i,-12%,18µM*,?,i
COc1ccc(C2c3c(-c4ccccc4O)n[nH]c3C(=O)N2Cc2ccco2)cc1OC (configuration not stated),i,-3%,0%,11%,i
CCc1ccc(NC(=O)CSc2nc3nc(C)cc(C)n3n2)cc1,i,12%,-10%,12%,13µM*!
CN(C)c1ccc(-c2ccnc3c2CC(C)(C(=O)NCc2ccc(F)c(F)c2)O3)cc1 (configuration not stated),i,·,·,·,i
Cc1noc(C)c1NC(=O)Nc1cccc2c1O[C@H](CN(C)C(=O)NC1CCCCC1)[C@@H](C)CN([C@H](C)CO)C2=O,i,-5%,0%,-1%,i
Cn1nc(C(C)(C)C)cc1C(=O)N1CCCCC1c1cc(C(=O)NCc2cccnc2)no1 (configuration not stated),i,·,·,·,i
CCCn1c(=NC(=O)c2ccco2)c(C(=O)OCC)cc2c(=O)n3ccccc3nc21,i,-2%,1%,-14%,i
COc1cc2c(cc1OC)C(c1ccc(-c3cc(Cl)ccc3Cl)o1)=NCC2,?,16µM*,?,?,5.2µM*
CCCC(=O)Nc1cc(-c2nn(C)c(=O)c3ccccc23)ccc1OC,?,-5%,?,18%,?
Cc1ccc2c(CNCc3cccs3)c(C(=O)O)n(Cc3ccc(F)cc3)c2c1,12µM*,·,·,·,i
CCCc1c(C(=O)N/N=C/C=C/c2ccccc2)nnn1-c1nonc1N,i,·,·,·,i
CC(=O)Oc1ccc(OC(C)=O)c(SCCCCCN2CCOCC2)c1,i,?,-18%,4.1µM*,i
Cc1c(C(=O)O)[nH]c2c1C(=O)CC(c1ccc(C(C)(C)C)cc1)C2 (configuration not stated),i,-5%,?,1%,i
CC1(C)Oc2ccc3ccc(=O)oc3c2/C(=C/NC2CCCCC2)C1=O,i,?,?,15µM*,?
COc1cc2c(cc1OC)C(O)=CC(=O)C2=O,i,·,·,·,i
CCC(=O)Oc1ccc(C(=O)Nc2ccc3c(c2)C(=O)N(C2CCCCC2)C3=O)cc1,?,?,?,23µM*,?
Cc1[nH][nH]c(=O)c1C(c1c(C)[nH][nH]c1=O)c1cn(Cc2ccc(Cl)c(Cl)c2)c2ccccc12,23µM*,9.2µM*,?,?,13µM*
SMILES,KB-3-1 cytotox,SW480 rerep,ELG1 DNA repair,MCF10A rerep,KB-V1 cytotox
O=C(NCCc1csc(-c2ccccc2)n1)c1c(F)cccc1Cl,i,-3%,18µM*,0%,i
COc1cc(OC)c(/C=C/c2ccc3ccccc3[n+]2C)c(OC)c1,0.73µM*,·,·,·,i
O=C(Nc1nnc(-c2ccncc2)s1)Nc1ccc(Cl)cc1F,i,·,·,·,i
Cc1cccc(/C=N\NC(=O)c2ccccc2-n2cccc2)c1,i,-9%,0%,-35%,i
Cn1ncc2c(NCc3cccc(Cl)c3)ncnc21,i,·,·,·,?
CCc1ccc(-c2cc(C(=O)O)c3ccccc3n2)s1,i,?,?,0%,i
CCOc1ccccc1NC(=O)c1ccc(S(=O)(=O)N2CCCCC2)cc1,i,-1%,-14%,-12%,i
COc1ccccc1[C@H]1C(c2ccc(F)cc2)=NN(c2ccccc2)[C@@H]1CO,i,3.7µM*,-6%,?,i
Cc1ccc2ccccc2c1C(O)c1ncc(-c2ccc(F)cc2)[nH]1 (configuration not stated),i,·,·,·,i
CCOC(=O)c1ccc(/C=C2\c3ccccc3C(=O)N2c2ccccc2)cc1F,?,2%,?,-33%,i
Cc1ccc(NN2C(=O)C=CC2=O)cc1,i,-3%,?,-4%,i
O=C(c1ccncc1)N(Cc1cc2ccccc2[nH]c1=O)C1CCCCC1,9.2µM*,12%,?,?,?
O=C(c1ccc(N2CCN(S(=O)(=O)c3ccccc3)CC2)c([N+](=O)[O-])c1)N1CCOCC1,i,2%,?,1%,3.7µM*
CC1CCN(CC(=O)Nc2nc(-c3ccccc3)cs2)CC1,i,-2%,-6%,?,i
CC1(C)Cc2ccccc2C(N/N=C/c2ccc([N+](=O)[O-])cc2)=N1,i,-26%,?,-13%,i
O=C1c2ccccc2C(=O)c2c1ccc(C(=O)N1CCCCC1)c2NCCO,i,1%,5%,-2%,?
CC(=O)Nc1ccc(/C=C2\C=Cc3ccccc32)cc1,i,·,·,·,i
c1ccc2c(-c3ccncc3)c[nH]c2c1,i,-8%,21µM*,8%,?
O=C(c1ccc(Br)cc1)c1sc(N2CCOCC2)nc1-c1ccccc1,?,11%,?,16µM*,?
COc1ccc(-c2cc(C)no2)cc1S(=O)(=O)N(C)c1ccc(C)cc1,?,-5%,-25%,7.3µM*,8.2µM*
COc1cccc(-c2cnc3cccnn23)c1,i,·,·,·,i
CCc1nnc(NC(=O)CN2CCN(c3nc(-c4ccccc4)cs3)CC2)s1,i,?,?,?,21µM*
CC1CC(Nc2ccccc2)c2ccccc2N1C(=O)c1ccccc1F (configuration not stated),i,?,-12%,?,i
